The values below come from PubChem BioAssay AID686979 (National Center for Advancing Translational Sciences (NCATS), 2013).

The whole screen tested about 420,000 compounds, of which about 50,000 (12%) were called active. Entries that show only a call come without a potency. About 26% were inconclusive and are not listed. Calls follow the shape of the dose curve; as a rule, active = well fitted inhibition curve with a large enough effect; inconclusive = small, poorly fitted or top-dose-only effect; inactive = flat fitted curve, though single readings scatter. This excerpt belongs to a sample that is enriched for actives.
Potency is read from the fitted curve at half-maximal effect.

The experiment can be described thus: qHTS for Inhibitors of human tyrosyl-DNA phosphodiesterase 1 (TDP1): qHTS in cells in presence of CPT. Also: nearly all actives have a fitted effect of over 55% in size. The settings on record: chicken DT40 Tdp1-/-;hTDP1 cells + 20 nM CPT, ATP luminescence, 48 h; series mostly up to 46.2 µM. An outline of the steps:
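Chicken DT40 Tdp1-/- cells complemented with human TDP1, 400 cells/well, exposed to compounds plus 20 nM camptothecin for at least 48 h at 37 C; viability read as ATP content by CellTiter-Glo luminescence.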
`CO/N=C(\C(=O)N[C@@H]1C(=O)N2C(C(=O)O)=C(COC(C)=O)CS[C@H]12)c1csc(N)n1` (stereo in doubt): the Potency result was “inactive”. Regarding `COC(=O)c1ccc(COC(=O)C2CCN(S(=O)(=O)c3c(Cl)cccc3Cl)CC2)o1`, the Potency result is “inactive”.

On to `COC(=O)CCCC1=CC2=C(c3ccccc3)C(=O)C(C)(OC(=O)C3CCCC3)C(=O)C2=CN1c1ccc(OC)cc1` (stereo unspecified), for which the Potency was 20.6 µM (active). The same measure, in the same setting: to `CCOC(=O)c1ccc(NC(=O)CCS(=O)(=O)c2ccc3c(c2)oc(=O)n3C)cc1` belongs “inactive”. Same read-out and setting: to `COc1cccc2[nH]c(C(=O)NCCc3ccccc3)cc12` belongs “inactive”. Still for that read-out and setting: the entry for `Cc1ccc(C)c(NC(=O)CCC(=O)NNC(=O)c2cccs2)c1` is “inactive”.

As to `CCOc1ccc(C(CC(=O)O)NC(=O)C23CC4CC(CC(C4)C2)C3)cc1OC` (stereo unspecified), the Potency entry is “inactive”. Still for that read-out and setting: the entry for `CCN(CC)CCCNC(=O)COc1ccc2oc3c(c2c1)CCCC3` is “inactive”; for `O=C(c1ccc(Br)cc1)N(Cc1cccs1)c1ccc(F)cc1` it is “inactive”; for `CC1=C(C)CC(C(=O)NNC(=O)c2ccccc2O)C(C(=O)O)C1` (stereo unspecified) it is 18.4 µM (active). Still for that read-out and setting: to `CN(C)S(=O)(=O)c1ccc(C(=O)NCCN=C2NS(=O)(=O)c3ccccc32)cc1` belongs “inactive”. For `CC(C)(C)c1ccc(C(=O)C[N+]2(C)CCCc3ccccc32)cc1` (stereo unspecified), the Potency was 3.55 µM (active). The same measure, in the same setting: the entry for `CCCOc1ccc(C2c3c(oc4cc(C)c(C)cc4c3=O)C(=O)N2CCCN2CCOCC2)cc1` (stereo unspecified) is “inactive”. Same read-out and setting: the entry for `CCc1nnc(NC(=O)/C=C/c2ccc(C)o2)s1` is “inactive”; for `CCOc1ccc(OCC)c(Nc2nc3ccccc3n3nnnc23)c1` it is “inactive”; for `CC(C)NC(=S)N1CCN(S(C)(=O)=O)CC1` it is “inactive”. As to `O=C(NCc1ccc(F)cc1)C1CCC(CNc2c(N3CCOCC3)c(=O)c2=O)CC1` (stereo unspecified), the Potency entry was “inactive”. Same read-out and setting: to `COC(=O)c1ccccc1NC(=O)Cn1c(=O)n(-c2cccc(C(F)(F)F)c2)c(=O)c2c(C)c(C)sc21` belongs “inactive”; to `Cc1ccc(NC(=O)[C@H](Cc2ccccc2)NC(=O)C2CCNCC2)cc1`, “inactive”; to `CC(CCc1ccccc1)NC(=O)c1ccc(Br)o1` (stereo unspecified), “inactive”. Still for that read-out and setting: the entry for `C/C(=N\N1CCN(Cc2ccc(C)cc2)CC1)c1ccco1` is “inactive”; for `Cc1ccccc1OCCC(=O)OCC(=O)NCCc1ccc(S(N)(=O)=O)cc1` it is “inactive”; for `COc1cc(SC)ccc1C(=O)NNC(=O)C1COc2ccccc2O1` (stereo unspecified) it is “inactive”.

Take `CC(=O)c1c(C)[nH]c(C(=O)OCC(=O)Nc2cc(S(=O)(=O)N3CCCCC3)ccc2C)c1C`: the Potency result is “inactive”. On the same count and under the same terms, the entry for `Cc1ccc(OC(=O)CCC(=O)Nc2ccc(Br)cc2)cc1` is “inactive”; for `O=C(N/N=C/c1cccnc1)c1ccc(NC(=O)c2ccc(F)cc2)cc1` it is “inactive”; for `CC(=O)NCCC(=O)Nc1nc(C)c(Cc2ccc3c(c2)OCO3)s1` it is “inactive”.

As for `COc1ccc(-n2c(C)nc3c(cnn3-c3ccc(F)cc3)c2=O)cc1`, the Potency was 23.1 µM (active). Still for that read-out and setting: the entry for `Cc1ccc(Cn2c(=O)n(Cc3nc(-c4ccccc4)no3)c(=O)c3cc4c(cc32)OCO4)cc1` is “inactive”. With `CCN(CC)C(=O)C1=C(C)N(Cc2ccc(F)cc2)C(=O)C(CC(=O)NCc2cccc3ccccc23)C1` (stereo unspecified), the Potency entry is “inactive”.

For `O=C(CN1CCCCCC1)Nc1ccc(S(=O)(=O)N2CCCCC2)cc1`, the Potency result is “inactive”.

`Nc1cc(N)nc(SCc2ccc(Cl)cc2)n1`: the Potency entry is “inactive”.

Regarding `CCCc1cc(=O)n2[nH]c(C)c(-c3ccc(Cl)cc3)c2n1`, the Potency is 20.6 µM (active). On the same count and under the same terms, to `Nc1ccc2c(c1)C(O)c1ccc(Cl)cc1-2` (stereo unspecified) belongs “inactive”. Still for that read-out and setting: the entry for `COc1ccc(/C=C2\SC(=S)N(CCC(=O)N3CCOCC3)C2=O)cc1OC` is “inactive”. Regarding `Cc1c(Cl)cccc1NC(=O)CCC(=O)N/N=C/c1ccco1`, the Potency result was “inactive”. Still for that read-out and setting: to `NNc1nnc(NN)c2ccccc12` belongs “inactive”; to `COc1cc(Cl)c(C)cc1NC(=O)CSc1nnc(CN2CCCC2)o1`, “inactive”; to `CCN(CC)C(=O)CSc1nc2ccsc2c(=O)n1Cc1ccccc1Cl`, 18.4 µM (active). On the same count and under the same terms, the entry for `O=C(CN1CCN(c2ccc(Cl)cc2)CC1)N1CCCC1` is “inactive”. The same measure, in the same setting: to `CCCCNc1ccc(-c2nc(-c3ccncc3)no2)cc1[N+](=O)[O-]` belongs “inactive”. Take `CCOC(=O)CC(=O)CSc1nc(-c2ccccc2)cc(-c2ccc(Cl)cc2)c1C#N`: the Potency result is “inactive”. The same measure, in the same setting: to `CC/C(C)=N/Nc1nc2sc3c(c2c(=O)[nH]1)CC(C)(C)OC3` belongs “inactive”; to `Cn1c(=O)c2c(n3c4ccccc4nc13)NC(=O)CC2c1cccc(Cl)c1` (stereo unspecified), “inactive”. Turning to `Cc1ncc2c(c1CNS(=O)(=O)N(C)C)CCN(C(=O)c1ccccc1F)C2`, the activity change, negative = growth inhibition was 12.2% [at 9.04 µM] (inactive). `CCCC(=O)n1nc(-c2ccccc2)nc1N`: the Potency result is “inactive”. The same measure, in the same setting: the entry for `Cc1cn(C)c(CC(=O)NCc2ccc(Cl)cc2)c1C(=O)O` is “inactive”; for `Cc1ccc2nc(NC(=O)C3CCN(S(=O)(=O)c4ccc5c(c4)oc(=O)n5C)CC3)sc2c1` it is 5.8 µM (active); for `O=P(O)(O)C(O)c1ccc2ccccc2c1` (stereo unspecified) it is “inactive”. Same read-out and setting: the entry for `O=C(C1CC(=O)N(C2CCCCC2)C1)N1CCN(c2ccccc2)CC1` (stereo unspecified) is “inactive”; for `Cc1nc(C)c(C(=O)N(c2ccc(C)c(C)c2)C(C(=O)NCc2ccco2)c2ccccc2)s1` (stereo unspecified) it is “inactive”. Still for that read-out and setting: the entry for `CC(=O)Nc1c(C)nn(-c2ccccc2)c1N1CCC(C(=O)Nc2cc(Cl)ccc2C)CC1` is “inactive”; for `CCc1ccc(NC(=O)c2cc(S(=O)(=O)N3CCCC(C)C3)cn2C)cc1` (stereo unspecified) it is “inactive”. Turning to `O=C(COC(=O)c1ccc(O)cc1O)c1ccc2c(c1)OCCO2`, the Potency result was “inactive”. The same measure, in the same setting: to `O=C(N/N=C/c1ccccc1O)/C(=C/c1ccccc1)CCO` belongs 3.26 µM (active); to `CCOC(=O)C1CCCN(C(=O)Cn2ncc3c(=O)oc4ccc(C)cc4c32)C1` (stereo unspecified), “inactive”; to `Cc1cc(C)cc(C(=O)NCCN2CCOCC2)c1`, “inactive”. Consider `O=C(Nc1nnc(CCOCCOCCc2nnc(NC(=O)c3ccco3)s2)s1)c1ccco1`, for which the Potency entry was “inactive”. Regarding `CCN(CC(=O)Nc1ccccc1C(F)(F)F)C(=O)C1CCN(C(=O)Nc2ccccc2)CC1`, the Potency result is “inactive”. On the same count and under the same terms, the entry for `CCOCCCNC(=O)c1cc2c(=O)n3ccccc3nc2s1` is “inactive”; for `COc1ccc(Oc2cn[nH]c2-c2ccc(OC)cc2O)cc1` it is 25.9 µM (active); for `CC(C)Oc1ccc(CN2CCC2(C)C(=O)NCc2ccc(C(F)(F)F)cc2)cc1` (stereo unspecified) it is 25.9 µM (active).

For the compound `O=C(COc1nsnc1N1CCOCC1)Nc1ccccc1Cl`, the Potency entry is “inactive”. On to `COc1ccc(NC(=O)CN(C)C(=O)c2cc(C3CC3)nn2-c2ccccc2)cc1`, for which the Potency result was “inactive”. With `O=C(NCc1ccccc1)C(=O)NCC(c1ccco1)S(=O)(=O)c1ccc(Cl)cc1` (stereo unspecified), the Potency was 23.1 µM (active). On the same count and under the same terms, to `O=C(CN1CCN(S(=O)(=O)c2ccc3ccccc3c2)CC1)NC(=O)NC1CCCCC1` belongs “inactive”; to `Nc1nc(NC(=O)/C=C/c2ccccc2)nn1-c1ccccc1`, “inactive”; to `C[C@H](NC(=O)c1nc[nH]c1C(=O)N[C@@H](C)C(=O)OC(C)(C)C)C(=O)OC(C)(C)C`, “inactive”.

In the case of `Cc1ccc(C2=Nc3c(ccc4ccccc34)C(c3ccncc3)=NN2)cc1`, the Potency is 18.4 µM (active). Same read-out and setting: to `FC(F)(F)c1ccccc1-c1nc(-n2ccnc2)c2ccccc2n1` belongs “inactive”. In the case of `CCOc1ncccc1C(=O)Nc1ccc(S(=O)(=O)Nc2nc(C)cc(C)n2)cc1`, the Potency entry was “inactive”. The same measure, in the same setting: to `O=C(NCc1ccccc1)C1c2ccccc2OCC(=O)N1C1CC1` (stereo unspecified) belongs “inactive”; to `O=C(NN=Cc1ccccc1O)NN=Cc1ccccc1O`, 4.11 µM (active); to `CC(C)(C)c1ccc(C(=O)NNC(=O)Cc2ccccc2)cc1`, “inactive”. The same measure, in the same setting: to `CC(Oc1cccc(NC(=O)c2cccs2)c1)C(=O)c1ccccc1` (stereo unspecified) belongs “inactive”; to `O=[N+]([O-])c1ccccc1OCCCCN1CCCCC1`, “inactive”; to `O=C(O)C1C2C=CC(O2)C1C(=O)Nc1ccccn1` (stereo unspecified), “inactive”. Still for that read-out and setting: the figure for `CCOc1ccc(C2C(C(=O)Nc3ccc(Cl)cc3)=C(C)Nc3nc(C(F)(F)F)nn32)cc1` (stereo unspecified) is 13 µM (active); for `O=C(Nc1c(Br)cc2c(c1Br)Cc1ccccc1-2)C(F)(F)F` it is “inactive”; for `Cc1cc(NS(=O)(=O)c2ccc(NC(=O)c3cccc(OC(F)F)c3)cc2)nc(C)n1` it is “inactive”. In the case of `CN(C(=O)COC(=O)Cn1cnc2c1c(=O)n(C)c(=O)n2C)C1(C#N)CCCCC1`, the Potency result is “inactive”. On the same count and under the same terms, the entry for `O=C(CSc1ccc2nnc(-c3ccccc3)n2n1)N1CCCc2ccccc21` is “inactive”; for `CCN1CCN(CCNC(=O)c2ccc3c(c2)NC(=O)/C(=C\c2cccc(Cl)c2)S3)CC1` it is 23.1 µM (active); for `CCCC(c1nnnn1C(C)(C)C)N1CCN(Cc2ccccc2)CC1` (stereo unspecified) it is “inactive”. Turning to `CC(=O)NNc1cc(=O)c2c(=O)n(C)c(=O)n(C)c2[nH]1`, the Potency entry is “inactive”.

Consider `COCCNc1ncnc2ccc(-c3cccnc3)cc12`, for which the Potency is 14.6 µM (active). On the same count and under the same terms, the entry for `CC(=O)N/C(=C/c1ccc(Cl)cc1)C(=O)NCCc1c[nH]c2ccccc12` is “inactive”; for `CCOc1cc(CN2CCCC(CO)(Cc3ccc(F)cc3F)C2)ccc1OC` (stereo unspecified) it is “inactive”; for `COc1ccccc1CNc1nc2ccc(Cl)cc2n2cnnc12` it is “inactive”. On the same count and under the same terms, the entry for `CNS(=O)(=O)c1cccc(C(=O)NCC2CCCCC2)c1` is “inactive”; for `CC(C)Oc1c(Br)cc(Br)cc1/C=N/NC(N)=S` it is 16.4 µM (active); for `Cc1ccc2ncc(C(=O)Nc3ccc(OC(F)(F)F)cc3)c(=O)n2c1` it is “inactive”.

Turning to `Cc1nn(Cc2ccccc2)c(C)c1C(=O)N1CCN(CC(=O)Nc2ccccc2Cl)CC1`, the Potency is 16.4 µM (active). Take `O=C1C(c2ccccn2)=[N+]([O-])c2ccccc21`: the Potency result was “inactive”. Turning to `CCOC(=O)C1=C(C)Nc2nc3ccccc3n2C1c1cccs1` (stereo unspecified), the Potency entry is “inactive”. For `COCCNC(=O)C(OC(=O)c1cccs1)c1ccc(F)cc1` (stereo unspecified), the Potency result was “inactive”. On to `Cc1ccc(NC(=O)C(=O)NCC(c2cccnc2)N2CCOCC2)cc1` (stereo unspecified), for which the Potency entry is “inactive”. Same read-out and setting: to `CCC(C)c1ccc(NC(=O)COC(=O)C2CCCC2)cc1` (stereo unspecified) belongs “inactive”. On the same count and under the same terms, to `O=C(N/N=C\c1ccc(Br)cc1)c1ccc(Cn2cccn2)o1` belongs “inactive”; to `COc1ccc(-c2onc3ccc(C(C)=O)cc23)cc1`, “inactive”; to `CN(C(=O)CC1C(=O)NCCN1Cc1ccc(F)cc1Cl)C1CCCCC1` (stereo unspecified), “inactive”. On the same count and under the same terms, the entry for `COc1cccc(CSc2nc3nc(C)cc(C)n3n2)c1` is “inactive”; for `COc1ccc(-c2csc(NC3OC(=O)c4ccccc43)n2)cc1` (stereo unspecified) it is 11.6 µM (active); for `OCCNc1nc(Nc2ccc(Cl)c(Cl)c2)nc2ccccc12` it is 18.4 µM (active).

On to `COC(=O)c1ccc(CNC(=O)Cn2cc(C)c(=O)[nH]c2=O)cc1`, for which the Potency result was “inactive”. Still for that read-out and setting: the figure for `CCOc1nc(-c2ccc(OC)cc2)ccc1-c1noc(-c2cc(OC)c(OC)c(OC)c2)n1` is 5.17 µM (active).
